Laboratory results published in PubChem BioAssay (NCATS).
Results filed as inconclusive are left out. Activity calls are given as the source filed them. Unless noted, the call rests on the fitted dose curve; in most records, active means well fitted curve in the direction sought with a large enough effect; inconclusive means small, poorly fitted or top-dose-only effect, or another doubt; inactive means no such curve, though single readings can be large; an effect the other way counts as inactive or inconclusive.

How the values were obtained:
[1] = qHTS for Inhibitors of Plasmodium falciparum (DD2) proliferation (AID 504314);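 further: parasite DNA measured by SYBR Green fluorescence after red cell lysis; plate controls were DMSO vehicle for no effect and artemisinin wells for full effect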
In short: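 SYBR Green growth assay: 72 h compound exposure of infected red cells (2.5% hematocrit, 0.3% parasitemia), then lysis and overnight dye staining, fluorescence 485/535 nm. Values scaled between DMSO and 0.29 uM artemisinin controls.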

[2] = qHTS for Inhibitors of Plasmodium falciparum (GB4) proliferation (AID 504315);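 further: 0% = DMSO vehicle and -100% = 0.29 µM artemisinin control; nearly all actives have a fitted effect of over 50% in size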
In short: (§1)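 Parasite growth measured as SYBR Green DNA fluorescence (ex 485, em 535 nm) after overnight lysis following 72 h culture at 37 °C, 0.3% parasitemia, 2.5% hematocrit. Values normalized against DMSO and 0.29 uM artemisinin controls, with plate-stack correction.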

[3] = qHTS for Inhibitors of Plasmodium falciparum (HB3) proliferation (AID 504318);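 further: 0% = DMSO vehicle and -100% = artemisinin control; nearly all actives have a fitted effect of over 60% in size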
In short: as §1

[4] = qHTS for Inhibitors of Plasmodium falciparum (CP250) proliferation (AID 504320);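 further: plate controls were DMSO vehicle for no effect and 0.29 µM artemisinin control for full effect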
In short: as §1

[5] = biological target: Atrial natriuretic peptide receptor 1 (Homo sapiens) (UniProt P16066); assay: Natriuretic polypeptide receptor (hNpr1) antagonism - Pilot CMLD screen (AID 1347052; calls by dose curve;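 further: HEK293 cells with hNpr1 stimulated by hNppA peptide at 0.1 nM; cGMP level read as GloSensor luciferase luminescence after agonist stimulation; series mostly up to about 9.2 µM; on the % scale 0 is the no-effect control and ±100 the full control effect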)
Sequence of Atrial natriuretic peptide receptor 1 (Homo sapiens) (P16066 whole entry, looked up): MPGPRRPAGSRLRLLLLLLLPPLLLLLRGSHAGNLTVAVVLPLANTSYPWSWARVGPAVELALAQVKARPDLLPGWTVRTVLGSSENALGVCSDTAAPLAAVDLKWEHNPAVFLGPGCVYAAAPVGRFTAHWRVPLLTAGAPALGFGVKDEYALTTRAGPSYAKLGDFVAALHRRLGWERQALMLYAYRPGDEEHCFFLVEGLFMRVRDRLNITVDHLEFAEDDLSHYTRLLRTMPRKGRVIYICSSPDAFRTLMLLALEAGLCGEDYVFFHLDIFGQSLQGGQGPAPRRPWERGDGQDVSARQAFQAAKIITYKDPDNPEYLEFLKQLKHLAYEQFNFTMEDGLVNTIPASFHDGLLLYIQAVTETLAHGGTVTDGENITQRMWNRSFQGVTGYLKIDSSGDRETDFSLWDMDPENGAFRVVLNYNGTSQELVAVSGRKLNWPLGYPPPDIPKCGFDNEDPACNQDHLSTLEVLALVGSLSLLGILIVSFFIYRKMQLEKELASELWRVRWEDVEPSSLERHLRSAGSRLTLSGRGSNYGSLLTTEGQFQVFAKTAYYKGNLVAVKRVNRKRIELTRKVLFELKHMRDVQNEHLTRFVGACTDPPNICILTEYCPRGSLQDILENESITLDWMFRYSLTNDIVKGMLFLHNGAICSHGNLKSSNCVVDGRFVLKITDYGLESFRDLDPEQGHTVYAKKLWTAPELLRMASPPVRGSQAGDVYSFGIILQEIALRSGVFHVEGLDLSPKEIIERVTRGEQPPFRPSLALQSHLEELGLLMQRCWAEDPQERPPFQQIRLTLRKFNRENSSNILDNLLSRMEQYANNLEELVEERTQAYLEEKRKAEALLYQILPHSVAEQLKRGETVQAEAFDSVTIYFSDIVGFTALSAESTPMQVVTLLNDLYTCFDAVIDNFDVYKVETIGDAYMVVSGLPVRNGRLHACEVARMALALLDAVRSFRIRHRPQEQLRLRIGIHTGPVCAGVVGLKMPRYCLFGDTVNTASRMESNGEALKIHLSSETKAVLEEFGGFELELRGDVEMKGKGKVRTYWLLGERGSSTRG

[6] = biological target: Cytochrome P450 3A4 (Homo sapiens) (UniProt P08684); assay: qHTS Assay for Activators of Cytochrome P450 3A4 (AID 885); further: nearly all actives have a fitted effect of over 65% in size
Sequence of Cytochrome P450 3A4 (Homo sapiens) (P08684 whole entry, looked up): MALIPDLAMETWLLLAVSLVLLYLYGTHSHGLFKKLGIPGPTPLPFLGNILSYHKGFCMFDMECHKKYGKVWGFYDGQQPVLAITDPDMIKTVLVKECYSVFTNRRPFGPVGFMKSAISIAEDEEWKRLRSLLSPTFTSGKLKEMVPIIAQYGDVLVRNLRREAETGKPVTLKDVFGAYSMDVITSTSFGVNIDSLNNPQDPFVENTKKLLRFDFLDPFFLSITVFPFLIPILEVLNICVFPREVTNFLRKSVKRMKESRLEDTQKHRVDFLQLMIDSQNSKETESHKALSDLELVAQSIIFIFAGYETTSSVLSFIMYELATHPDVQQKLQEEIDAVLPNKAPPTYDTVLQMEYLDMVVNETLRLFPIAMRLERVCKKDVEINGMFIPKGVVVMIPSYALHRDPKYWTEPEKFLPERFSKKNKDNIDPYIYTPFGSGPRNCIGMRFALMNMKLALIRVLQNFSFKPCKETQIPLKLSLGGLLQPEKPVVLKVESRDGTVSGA
In short: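 Luminescent readout of luciferin formed from 25 uM Luciferin-PPXE (KM level) by 20 nM CYP3A4 in 200 mM KPO4, with 60 min NADPH-driven reaction at room temperature after 10 min compound exposure. Ketoconazole (57 uM) defined 100% inhibition.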

COC(=O)CC=C[C@@H](C)[C@@H](C=NO[C@H](C)CN1CCCc2nc(C)c(C)cc21)N[S+](=O)([O-])c1ccc(C)cc1
inactive: Potency [1] | Potency [2] | Potency [3] | Potency [4] | Potency [5]

COCCN1C(=O)N[C@@H](c2ccccc2)[C@H](C(C)=O)[C@H]1C
inactive: Potency [1] | Potency [2] | Potency [3] | Potency [4] | Potency [5]

CCCCCCCc1cc2ccccc2c2c(C(=O)OC)c(C(=O)OC)c(C(=O)OC)n12
inactive: Potency [1] | Potency [2] | Potency [3] | Potency [4] | Potency [5]

CCN1C(=S)NC(c2ccccc2)C(C(=O)OC)=C1C (configuration not stated)
inactive: Potency [1] | Potency [2] | Potency [3] | Potency [4] | Potency [5]

C=CCC12OC3(OC)CC1[C@H](C)[C@@H](c1ccccc1)C2[C@@]3(C)O (some centres not stated)
inactive: Potency [1] | Potency [2] | Potency [3] | Potency [4] | Potency [5]

COc1cc2c(cc1OC)CSC1C(=O)N(C)C(SC2)C(=O)N1C
inactive: Potency [1] | Potency [2] | Potency [4] | Potency [5]

C[C@@H]1C=CCCO[C@]12C(=O)N(CC1CC1)c1cccc(Br)c12
inactive: Potency [1] | Potency [2] | Potency [3] | Potency [4] | Potency [5]

COC[C@@H](O)[C@H]1OCc2cc(OC)ccc2[C@H]1C=Cc1ccccc1
inactive: Potency [1] | Potency [2] | Potency [3] | Potency [4] | Potency [5]

C[C@H](O)CON1C(=O)c2ccccc2C1=O
inactive: Potency [1] | Potency [2] | Potency [4] | Potency [5]

Cc1ccc2[nH]c3nc(CCCn4ccnc4-c4ccccc4)nnc3c2c1
inactive: activity change, positive = activation [6] -50.4% [at 11.4 µM] | Potency [1] | Potency [2] | Potency [3] | Potency [4] | Potency [5]

CC[C@H](C)[C@@H](NC(=O)O[C@H]1C(=O)c2ccc(OC)cc2O[C@@H]1c1ccc2c(c1)OCO2)C(=O)OC
inactive: Potency [1] | Potency [2] | Potency [3] | Potency [4] | Potency [5]

Cc1cc2c(c(=O)o1)[C@H]1O[C@](c3ccsc3)(Cc3c1ccc1ccccc31)O2
inactive: Potency [1] | Potency [2] | Potency [4] | Potency [5]

O=C1[C@@H]2[C@H]3[C@H](O)[C@H](O)CC(=NOC[C@@H](O)COCc4ccco4)[C@@H]3CC[C@H]2C(=O)N1C[C@@H]1CCCO1
inactive: Potency [1] | Potency [2] | Potency [4] | Potency [5]
